Structures are written as SMILES. ± gives the standard deviation.

Common to all, as to settings: modulator concentration 10 µM
Assay [1] has as its system RAW-Dual (murine macrophage reporter line). As to the kind of experiment: NF-kB reporter (SEAP) activity fold change vs agonist alone; higher = enhanced NF-kB activity. In a few lines:
(§1)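 RAW-Dual murine macrophage reporter cells were seeded at 50 000 per well in 384-well plates and pre-incubated 1 hour at 37 °C with compound pin-transferred to 10 μM final. After 1 hour, a PRR agonist was added and cells incubated overnight. Supernatant NF-κB (SEAP, QUANTI-Blue, 620 nm absorbance) and IRF (Lucia luciferase, QUANTI-Luc, luminescence) signals were divided by the mean agonist-only control on the same plate to give fold change. Two replicate plates were averaged, with errors by propagation.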

The test system is the same in assay [2]. In words: IRF reporter (Lucia luciferase) activity fold change vs agonist alone; higher = enhanced IRF activity. In short, it runs like this:
as §1

Assay [3] shares this test system. In words: viability score (confluency relative to resting cells, overnight) (fraction); higher = more viable, active = viable (0.7 or more). In a few lines:
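Compound was added at a final 10 μM to RAW-Dual macrophages in 384-well plates and left overnight. Confluency was imaged with IncuCyte, and two masks were generated in IncuCyte software over all imaged wells. Each viability score is confluency relative to resting cells, and a compound met the cutoff only when both masks were above 70% of resting cells.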

The mark [4] stands for this setting: agonist: CpG ODN 1826 0.5 ug/mL.

In the case of `CCN(CC)CCOC(=O)C(O)(c1ccccc1)c1ccccc1.Cl`, the values for the NF-kB reporter in assay [1] (setting [4]), in assay [1] (agonist: LPS 0.1 ug/mL) and in assay [1] (agonist: MPLA […]) were 1.16 ± 0.16, 1.04 ± 0.41 and 0.923 ± 0.066, respectively. The IRF reporter was 1.38 ± 0.043 in assay [2] (agonist: 3'3'-cGAMP 10 ug/mL), 1.03 ± 0.3 in assay [2] (agonist: LPS 0.1 ug/mL) and 1.44 ± 0.11 in assay [2] (agonist: MPLA […]). In addition, in assay [3], the viability score is 0.98 (active).
As to `CC(NC(C)(C)C)C(=O)c1cccc(Cl)c1.Cl` (stereo unspecified), the NF-kB reporter in assay [1] (setting [4]) worked out at 0.906 ± 0.1; in assay [1] (agonist: LPS 0.1 ug/mL), 1.09 ± 0.11; in assay [1] (agonist: MPLA […]), 0.99 ± 0.048. Also, the IRF reporter in assay [2] (agonist: 3'3'-cGAMP 10 ug/mL) came to 0.986 ± 0.065; in assay [2] (agonist: LPS 0.1 ug/mL) it was 0.955 ± 0.1; in assay [2] (agonist: MPLA […]), 0.904 ± 0.14. Besides, in assay [3], the viability score was 0.998 (active).
As to `CC12CCC3C(CCC4CC(O)CCC43C)C1CCC2O` (stereo unspecified), the NF-kB reporter was 1.23 ± 0.29 in assay [1] (setting [4]), 0.968 ± 0.059 in assay [1] (agonist: LPS 0.1 ug/mL) and 2.43 ± 1.5 in assay [1] (agonist: MPLA […]). The IRF reporter in assay [2] (agonist: 3'3'-cGAMP 10 ug/mL) came to 0.891 ± 0.037; in assay [2] (agonist: LPS 0.1 ug/mL), 1.13 ± 0.18; in assay [2] (agonist: MPLA […]), 1.21 ± 0.14. In assay [3], the viability score is 0.963 (active).
Consider `O=C(CCCN1CCC(n2c(=O)[nH]c3ccccc32)CC1)c1ccc(F)cc1` [Prestw-484], for which the NF-kB reporter worked out at 0.641 ± 0.18 in assay [1] (setting [4]), 1.11 ± 0.096 in assay [1] (agonist: LPS 0.1 ug/mL) and 1.02 ± 0.097 in assay [1] (agonist: MPLA […]). Moreover, the IRF reporter in assay [2] (agonist: 3'3'-cGAMP 10 ug/mL) stood at 0.851 ± 0.035; in assay [2] (agonist: LPS 0.1 ug/mL) it was 1.1 ± 0.12; in assay [2] (agonist: MPLA […]), 1.33 ± 0.14. Further, the viability score in assay [3] was 1 (active).
On to `CC(=O)OC1CCC2(C)C(CCC3C4CCC(=O)C4(C)CCC32)C1` (stereo unspecified), for which the NF-kB reporter in assay [1] (setting [4]) was 1.22 ± 0.29; in assay [1] (agonist: LPS 0.1 ug/mL) it was 1.06 ± 0.054; in assay [1] (agonist: MPLA […]), 1.02 ± 0.089. Also, the IRF reporter in assay [2] (agonist: 3'3'-cGAMP 10 ug/mL) was determined as 0.939 ± 0.032; in assay [2] (agonist: LPS 0.1 ug/mL), 1.21 ± 0.19; in assay [2] (agonist: MPLA […]), 1.11 ± 0.18. In assay [3], the viability score is 1.01 (active).
For the compound `C1=C(c2c[nH]c3ccccc23)CCNC1`, the results for the NF-kB reporter in assay [1] (setting [4]), in assay [1] (agonist: LPS 0.1 ug/mL) and in assay [1] (agonist: MPLA […]) were 0.448 ± 0.025, 1.03 ± 0.069 and 0.915 ± 0.079, respectively. Also, the IRF reporter came to 0.496 ± 0.016 in assay [2] (agonist: 3'3'-cGAMP 10 ug/mL), 1.15 ± 0.077 in assay [2] (agonist: LPS 0.1 ug/mL) and 0.898 ± 0.087 in assay [2] (agonist: MPLA […]). For the same compound, the viability score in assay [3] is 0.989 (active).
For the compound `CC(=O)Nc1ccc(C(=O)NCC#CCN(C)C)cc1`, the NF-kB reporter in assay [1] (setting [4]) is 0.899 ± 0.04; in assay [1] (agonist: LPS 0.1 ug/mL), 0.879 ± 0.083; in assay [1] (agonist: MPLA […]) it was 1.07 ± 0.058. In addition, the results for the IRF reporter in assay [2] (agonist: 3'3'-cGAMP 10 ug/mL), in assay [2] (agonist: LPS 0.1 ug/mL) and in assay [2] (agonist: MPLA […]) were 1.04 ± 0.057, 1.17 ± 0.29 and 1.3 ± 0.45, respectively. Also, in assay [3], the viability score was 1 (active).
Turning to `Cc1ccc(C)c2sc(N3CCN(C)CC3)nc12.Cl`, the figures for the NF-kB reporter in assay [1] (setting [4]), in assay [1] (agonist: LPS 0.1 ug/mL) and in assay [1] (agonist: MPLA […]) were 0.743 ± 0.18, 1.02 ± 0.18 and 1.07 ± 0.071, respectively. In addition, the values for the IRF reporter in assay [2] (agonist: 3'3'-cGAMP 10 ug/mL), in assay [2] (agonist: LPS 0.1 ug/mL) and in assay [2] (agonist: MPLA […]) were 0.92 ± 0.032, 1.04 ± 0.14 and 1.19 ± 0.22, respectively. For the same compound, in assay [3], the viability score was 0.976 (active).
Turning to `COc1ccc2c(c1)[nH]c1c(C)nccc12`, the figures for the NF-kB reporter in assay [1] (setting [4]), in assay [1] (agonist: LPS 0.1 ug/mL) and in assay [1] (agonist: MPLA […]) were 0.6 ± 0.047, 0.885 ± 0.074 and 0.949 ± 0.09, respectively. Besides, the IRF reporter in assay [2] (agonist: 3'3'-cGAMP 10 ug/mL) is 0.431 ± 0.019; in assay [2] (agonist: LPS 0.1 ug/mL), 0.653 ± 0.11; in assay [2] (agonist: MPLA […]), 0.594 ± 0.11. For the same compound, the viability score in assay [3] is 1.03 (active).
Consider `CCn1cc(C(=O)O)c(=O)c2c(N)c(F)c(N3CCNCC3)c(F)c21`, for which the NF-kB reporter in assay [1] (setting [4]) is 0.952 ± 0.067; in assay [1] (agonist: LPS 0.1 ug/mL), 1.09 ± 0.068; in assay [1] (agonist: MPLA […]), 0.859 ± 0.073. Further, the IRF reporter in assay [2] (agonist: 3'3'-cGAMP 10 ug/mL) was 0.972 ± 0.033; in assay [2] (agonist: LPS 0.1 ug/mL), 1.47 ± 0.14; in assay [2] (agonist: MPLA […]) it was 1.2 ± 0.2. In addition, the viability score in assay [3] was 0.998 (active).
Regarding `Cl.N=C(N)NN`, the NF-kB reporter in assay [1] (setting [4]) was determined as 0.983 ± 0.15; in assay [1] (agonist: LPS 0.1 ug/mL) it was 1.02 ± 0.29; in assay [1] (agonist: MPLA […]) it was 0.917 ± 0.064. Besides, the values for the IRF reporter in assay [2] (agonist: 3'3'-cGAMP 10 ug/mL), in assay [2] (agonist: LPS 0.1 ug/mL) and in assay [2] (agonist: MPLA […]) were 0.892 ± 0.034, 1.38 ± 0.27 and 1.25 ± 0.21, respectively. In addition, the viability score in assay [3] was 0.997 (active).
Turning to `CCCC(=O)c1ccc(N2CCN(C)CC2)c(F)c1`, the NF-kB reporter in assay [1] (setting [4]) worked out at 0.956 ± 0.097; in assay [1] (agonist: LPS 0.1 ug/mL), 0.876 ± 0.1; in assay [1] (agonist: MPLA […]), 0.906 ± 0.088. Also, the IRF reporter was determined as 1.02 ± 0.056 in assay [2] (agonist: 3'3'-cGAMP 10 ug/mL), 1.22 ± 0.17 in assay [2] (agonist: LPS 0.1 ug/mL) and 1.27 ± 0.24 in assay [2] (agonist: MPLA […]). Also, the viability score in assay [3] is 1.03 (active).
As to `COc1ccc(N2C(=O)C(=Cc3ccc(OCc4ccc(F)cc4)c(OC)c3)C(=O)NC2=S)cc1`, the figures for the NF-kB reporter in assay [1] (setting [4]), in assay [1] (agonist: LPS 0.1 ug/mL) and in assay [1] (agonist: MPLA […]) were 1.08 ± 0.11, 1.04 ± 0.085 and 0.932 ± 0.057, respectively. The IRF reporter in assay [2] (agonist: 3'3'-cGAMP 10 ug/mL) came out at 0.919 ± 0.042; in assay [2] (agonist: LPS 0.1 ug/mL) it was 1.02 ± 0.062; in assay [2] (agonist: MPLA […]), 1.05 ± 0.13. Moreover, the viability score in assay [3] is 1.01 (active).

Source of the values: the supplement of paper PMC10646978.
